Data as given in PubChem BioAssay (EPA / NIEHS).
“And” between values parts separate entries of the source, which are not always exact repeats. Equal values may be shown once. More than one record can exist for a structure, and the calls need not agree. The source made the active and inactive calls. How the source made its calls: active means hit-call score of the fitted dose curve at least 0.9, where 1 is the maximum; inactive means score below 0.9.

Assays:
[1] = ATG_GRE_CIS: Attagene CIS-FACTORIAL HepG2 Assay for human Glucocorticoid Response Elements (GRE) (AID 2282947); conditions: HepG2 GRE cis-reporter, Attagene multiplex mRNA; actives raise or lower the signal
Outline: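 HepG2 cells transiently transfected with multiple cis-promoter reporter units measure endogenous TF activity; 24 h compound exposure. Reporter mRNA quantified by RT-PCR, FAM labelling, HpaI digestion and capillary electrophoresis; bidirectional fit vs DMSO baseline.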

[2] = ATG_ISRE_CIS: Attagene CIS-FACTORIAL HepG2 Assay for human Interferon Regulatory Factor 1 (IRF1) binding to an Interferon-Stimulated Response Element (ISRE) (AID 2282948); conditions: HepG2 ISRE cis-reporter (Attagene), mRNA transcription readout; actives raise or lower the signal
Outline: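 Transfected HepG2 (multiple reporter transcription units, cis elements) dosed 24 h. RNA → oligo(dT) RT → PCR → 6-FAM primer extension → HpaI → CE. DMSO = negative control/baseline.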

[3] = ATG_M_06_CIS: Attagene CIS-FACTORIAL HepG2 Assay for M06 Transcription Factor (Internal Marker) (AID 2282950); conditions: HepG2 Attagene CIS-FACTORIAL M06 internal marker reporter; actives raise or lower the signal
Outline: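 Measured 24 h post-dosing in transiently transfected HepG2 cells, this internal-marker endpoint reports reporter mRNA via RT-PCR with fluorescent primer extension and capillary electrophoresis. DMSO served as negative control and baseline for bidirectional fitting.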

[4] = target: Hepatocyte nuclear factor 6 (Homo sapiens) (UniProt Q9UBC0); experiment: ATG_HNF6_CIS: Attagene CIS-FACTORIAL HepG2 Assay for human Hepatocyte Nuclear Factor 6 (HNF6) (AID 2282952); conditions: HepG2 Attagene cis-factorial HNF6 reporter transcription; actives raise or lower the signal
Outline: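 Multiplexed mRNA reporter assay in transfected HepG2; 24 h dosing; RT-PCR plus capillary electrophoresis fluorescence; DMSO-referenced bidirectional curve fitting.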

[5] = target: Heat shock factor protein 1 (Homo sapiens) (UniProt Q00613); experiment: ATG_HSE_CIS: Attagene CIS-FACTORIAL HepG2 Assay for human Heat Shock Transcription Factor 1 (HSE) (AID 2282953); conditions: HepG2 HSE cis-reporter, Attagene RNA transcription; actives raise or lower the signal
Outline: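 Reporter mRNA induction in HepG2 is measured 24 h after dosing, using transiently transfected multiplexed cis-regulated reporter units. Signal comes from capillary electrophoresis of labelled RT-PCR products, with DMSO as negative control.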

[6] = ATG_MRE_CIS: Attagene CIS-FACTORIAL HepG2 Assay for human Metal Responsive Element (MRE) (AID 2282954); conditions: HepG2 MRE cis-reporter transcription, Attagene multiplex; actives raise or lower the signal
Outline: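 HepG2 cells transiently transfected with multiple cis-element reporter units measure endogenous MTF1-driven transcription. After 24 h compound exposure, reporter mRNA is quantified by RT-PCR with 6-FAM labelling, HpaI digestion and capillary electrophoresis; bidirectional fits versus DMSO.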

[7] = target: Hypoxia-inducible factor 1-alpha (Homo sapiens) (UniProt Q16665); experiment: ATG_HIF1a_CIS: Attagene CIS-FACTORIAL HepG2 Assay for human Hypoxia Inducible Factor 1 (HIF1A) (AID 2282951); conditions: HepG2 Attagene cis-factorial HIF1a reporter transcription; actives raise or lower the signal
Outline: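 HepG2 cells transiently transfected with multiple cis-regulated reporter transcription units measure endogenous transcription factor activity. After 24 h exposure, reporter mRNA is quantified by RT-PCR with 6-FAM labelling, HpaI digestion and capillary electrophoresis. Bidirectional fitting against DMSO.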

[8] = ATG_M_32_CIS: Attagene CIS-FACTORIAL HepG2 Assay for M32 Transcription Factor (Internal Marker) (AID 2282949); conditions: HepG2 Attagene cis-factorial M32 reporter, mRNA; actives raise or lower the signal;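 further: background control marker of the multiplexed CIS panel rather than a real target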
Outline: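 Internal background marker read-out: RT-PCR/capillary electrophoresis fluorescence of reporter transcripts from transiently transfected HepG2 cells after 24 h chemical exposure. Activity fitted bidirectionally relative to DMSO negative control.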

[9] = ATG_PBREM_CIS: Attagene CIS-FACTORIAL HepG2 Assay for human Phenobarbital-responsive Enhancer Module (PBREM) (AID 2282955); conditions: HepG2 PBREM cis-reporter, Attagene multiplexed transcription; actives raise or lower the signal
Outline: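 HepG2 cells transiently transfected with multiple cis-regulated reporter units measure endogenous transcription factor activity; 24 h compound exposure. Reporter mRNA quantified by RT-PCR, fluorescent labelling, HpaI digestion and capillary electrophoresis; bidirectional fit versus DMSO.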

Measured: AC50

Heat shock factor protein 1 (Homo sapiens), sequence (Q00613 whole entry, looked up): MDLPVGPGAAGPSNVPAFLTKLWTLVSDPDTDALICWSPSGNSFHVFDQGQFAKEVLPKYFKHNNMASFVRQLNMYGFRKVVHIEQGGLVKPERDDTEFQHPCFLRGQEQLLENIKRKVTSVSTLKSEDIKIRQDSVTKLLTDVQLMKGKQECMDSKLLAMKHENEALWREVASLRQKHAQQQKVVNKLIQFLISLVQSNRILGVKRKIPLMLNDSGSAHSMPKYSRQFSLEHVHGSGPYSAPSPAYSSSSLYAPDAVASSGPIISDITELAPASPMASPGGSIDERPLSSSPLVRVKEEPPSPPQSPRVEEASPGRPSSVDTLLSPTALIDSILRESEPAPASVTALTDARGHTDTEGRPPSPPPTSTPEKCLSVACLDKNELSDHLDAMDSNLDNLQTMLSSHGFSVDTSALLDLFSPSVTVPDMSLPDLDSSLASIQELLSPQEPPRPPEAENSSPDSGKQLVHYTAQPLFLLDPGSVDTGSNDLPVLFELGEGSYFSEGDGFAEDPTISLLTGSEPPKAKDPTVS
Hypoxia-inducible factor 1-alpha (Homo sapiens), sequence (Q16665 whole entry, looked up): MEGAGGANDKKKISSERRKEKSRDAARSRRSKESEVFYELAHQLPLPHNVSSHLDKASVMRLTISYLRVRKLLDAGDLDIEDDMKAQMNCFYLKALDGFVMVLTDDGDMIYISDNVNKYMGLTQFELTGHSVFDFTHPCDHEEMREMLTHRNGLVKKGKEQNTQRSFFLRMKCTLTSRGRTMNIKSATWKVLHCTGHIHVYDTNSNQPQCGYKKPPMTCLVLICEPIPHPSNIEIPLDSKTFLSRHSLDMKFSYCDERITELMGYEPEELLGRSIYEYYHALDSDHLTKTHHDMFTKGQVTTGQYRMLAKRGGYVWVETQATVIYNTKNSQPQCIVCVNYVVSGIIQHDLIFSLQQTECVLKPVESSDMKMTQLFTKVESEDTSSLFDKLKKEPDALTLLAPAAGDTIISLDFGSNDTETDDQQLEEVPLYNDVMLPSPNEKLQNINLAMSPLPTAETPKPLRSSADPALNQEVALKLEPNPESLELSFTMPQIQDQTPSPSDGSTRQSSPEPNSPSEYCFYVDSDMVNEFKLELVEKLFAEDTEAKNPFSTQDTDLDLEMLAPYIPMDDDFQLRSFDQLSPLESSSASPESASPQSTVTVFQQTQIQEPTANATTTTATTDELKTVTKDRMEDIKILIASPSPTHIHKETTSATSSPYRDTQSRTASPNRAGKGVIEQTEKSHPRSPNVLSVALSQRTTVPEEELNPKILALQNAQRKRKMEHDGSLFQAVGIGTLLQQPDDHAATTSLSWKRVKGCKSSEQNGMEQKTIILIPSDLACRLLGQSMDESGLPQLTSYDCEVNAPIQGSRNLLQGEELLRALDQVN
Hepatocyte nuclear factor 6 (Homo sapiens), sequence (Q9UBC0 whole entry, looked up): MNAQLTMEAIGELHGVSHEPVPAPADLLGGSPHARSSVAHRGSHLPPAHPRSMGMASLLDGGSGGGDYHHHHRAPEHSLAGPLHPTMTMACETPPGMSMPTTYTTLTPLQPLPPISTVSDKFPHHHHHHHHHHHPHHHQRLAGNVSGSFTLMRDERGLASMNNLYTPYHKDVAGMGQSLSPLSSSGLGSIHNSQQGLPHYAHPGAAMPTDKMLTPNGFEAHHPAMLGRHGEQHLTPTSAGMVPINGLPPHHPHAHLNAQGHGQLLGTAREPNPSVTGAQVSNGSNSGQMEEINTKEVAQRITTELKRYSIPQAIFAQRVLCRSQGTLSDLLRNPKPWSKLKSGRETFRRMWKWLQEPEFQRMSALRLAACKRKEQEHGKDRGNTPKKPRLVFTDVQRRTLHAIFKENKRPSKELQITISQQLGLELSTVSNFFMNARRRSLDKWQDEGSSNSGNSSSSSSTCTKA

COC(=O)[C@H]1[C@H]2C[C@@H]3c4[nH]c5cc(OC)ccc5c4CCN3C[C@H]2C[C@@H](OC(=O)c2cc(OC)c(OC)c(OC)c2)[C@@H]1OC
inactive: [1] | [2] | [3] | [4] | [5]
active: [6] 3.49 µM

CC(=O)O
inactive: [3] | [7] | [4] | [6]

CC1(C)C(=O)NC(=O)N1CO
not listed: [2] | [8] | [9]
inactive: all other assays above

O=C1OC(c2ccc(O)cc2)(c2ccc(O)cc2)c2ccccc21
inactive: [8] | [3]
active: [4] 133 µM | [5] 146 µM | [6] 45.1 µM | [9] 4.42 µM

O=NO
not listed: [1] | [2] | [8]
inactive: all other assays above

NC1CCCCC1
not listed: [1] | [8]
inactive: all other assays above

CS(=O)(=O)c1ccc([C@@H](C[C@H]2CCC(=O)C2)C(=O)Nc2cnccn2)cc1Cl
not listed: [2] | [5]
inactive: all other assays above

CC(N)=O
inactive: [1] | [8] | [3] | [4] | [5] | [6]
active: [5] 133 µM

CCC(C)N(C)C(=O)c1cc2ccccc2c(-c2ccccc2Cl)n1 (configuration not stated)
active: [5] 101 µM | [6] 97.4 µM
inactive: [8] | [3] | [4]

O=C1O[C@H]([C@H](O)CO)C(O)=C1O
not listed: [2] | [8] | [9]
inactive: all other assays above

CCCCOC(=O)CCCCC(=O)OCCCC
active: [1] 178 µM
not listed: [2] | [9]
inactive: all other assays above

C/C=C/C=C/C(=O)O
not listed: [1] | [8] | [9]
inactive: all other assays above

OCC(CO)n1cnc(-c2ccc(F)cc2)c1-c1ccnc(Oc2ccccc2)n1
not listed: [2] | [9]
inactive: all other assays above

CC(=O)O[C@]1(C(C)=O)CC[C@H]2[C@@H]3C=C(Cl)C4=CC(=O)[C@@H]5C[C@@H]5[C@]4(C)[C@H]3CC[C@@]21C
inactive: [8] | [3] | [4] | [5] | [6]
active: [4] 165 µM and 57.2 µM | [5] 83.8 µM [middle of 4 runs] | [6] 100 µM [middle of 4 runs]

CC(C)(O)c1ccc(CNC(=O)c2cccnc2Oc2ccc(F)cc2)cc1
not listed: [2] | [8] | [9]
inactive: all other assays above

Cc1occc(=O)c1O
inactive: [3] | [7] | [4] | [5] | [6]

Nc1nc(=S)c2[nH]cnc2[nH]1
not listed: [2] | [8]
inactive: all other assays above

CO[C@@H]1COCC[C@@H]1N[C@@H]1CC[C@@](C(=O)N2CCc3ncc(C(F)(F)F)cc3C2)(C(C)C)C1
not listed: [2]
inactive: all other assays above

CC(C)(C)c1ccccc1
not listed: [1] | [2] | [8]
inactive: all other assays above

Oc1ccccc1O
not listed: [7] | [8] | [9]
inactive: all other assays above

CCCCCCCC(=O)OC
inactive: [3] | [4] | [5] | [6]
active: [7] 68.3 µM

CC(=O)OCC(COC(C)=O)OC(C)=O
not listed: [2] | [9]
inactive: all other assays above

CCCC[C@H]1CN(CC2CCOCC2)C(=O)OC12CCN(C1(C)CCN(C(=O)c3c(C)ncnc3C)CC1)CC2
not listed: [1] | [5] | [9]
inactive: all other assays above

C/C=C/c1ccc(OC)cc1
inactive: [3] | [7] | [4] | [5] | [6]

CC(=O)CC(c1ccccc1)c1c(O)c2ccccc2oc1=O (configuration not stated)
not listed: [1] | [5] | [9]
inactive: all other assays above

CCCCCCCCCC[N+](C)(C)[O-]
not listed: [2] | [9]
inactive: all other assays above
